SRC3 inh: inhibitors of human steroid receptor coactivator 3 (SRC3); Q9Y6Q9; HEK293 GAL4-SRC3 luciferase reporter, luminescence; inhibition, % at 3.6 µM; 360,000 compounds, 0.17% hits; AID 588352;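 active = inhibition above a per-campaign cutoff, the mean of all compounds plus 3 SD, cut at about 60% in these data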;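 also: 0% = DMSO-treated cells and 100% = gossypol-treated cells at 36 µM; higher means less SRC3-driven luciferase light from the GAL4 reporter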
Gli-Sufu antag: blocks Gli-Sufu signaling in a luciferase reporter; inhibition, % at 5 µM; Sufu-KO-LIGHT fibroblasts, Gli luciferase reporter luminescence; 340,000 compounds, 0.74% hits; AID 588413;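 active = inhibition above about 55%, limit read from the data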;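 also: 0% = DMSO-treated cells and 100% = wells with medium but no cells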
SRC2 inh: inhibits human steroid receptor coactivator 2; Q15596; HEK293 GAL4-SRC2 luciferase reporter, luminescence; inhibition, % at 9 µM; 370,000 compounds, 0.17% hits;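 active = inhibition above the mean inhibition of all tested compounds plus 3 SD, set per campaign, cut at about 52% in these data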;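 also: 0% = DMSO treated cells and 100% = cells given Gossypol at 36 µM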
SRC1 inh: inhibitors of human steroid receptor coactivator 1 (SRC1) | 360,000 compounds, 0.12% hits | HEK293 GAL4-SRC1 luciferase reporter, luminescence | inhibition, % at 3.6 µM | Q15788 | AID 588354;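 active = inhibition above the campaign mean plus 3 SD, with each screening campaign given its own cutoff, cut at about 60% in these data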;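 also: 0% = DMSO treated cells and 100% = gossypol at 36 µM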
Target sequence (Q15788 whole entry, looked up, the tested form may be a part): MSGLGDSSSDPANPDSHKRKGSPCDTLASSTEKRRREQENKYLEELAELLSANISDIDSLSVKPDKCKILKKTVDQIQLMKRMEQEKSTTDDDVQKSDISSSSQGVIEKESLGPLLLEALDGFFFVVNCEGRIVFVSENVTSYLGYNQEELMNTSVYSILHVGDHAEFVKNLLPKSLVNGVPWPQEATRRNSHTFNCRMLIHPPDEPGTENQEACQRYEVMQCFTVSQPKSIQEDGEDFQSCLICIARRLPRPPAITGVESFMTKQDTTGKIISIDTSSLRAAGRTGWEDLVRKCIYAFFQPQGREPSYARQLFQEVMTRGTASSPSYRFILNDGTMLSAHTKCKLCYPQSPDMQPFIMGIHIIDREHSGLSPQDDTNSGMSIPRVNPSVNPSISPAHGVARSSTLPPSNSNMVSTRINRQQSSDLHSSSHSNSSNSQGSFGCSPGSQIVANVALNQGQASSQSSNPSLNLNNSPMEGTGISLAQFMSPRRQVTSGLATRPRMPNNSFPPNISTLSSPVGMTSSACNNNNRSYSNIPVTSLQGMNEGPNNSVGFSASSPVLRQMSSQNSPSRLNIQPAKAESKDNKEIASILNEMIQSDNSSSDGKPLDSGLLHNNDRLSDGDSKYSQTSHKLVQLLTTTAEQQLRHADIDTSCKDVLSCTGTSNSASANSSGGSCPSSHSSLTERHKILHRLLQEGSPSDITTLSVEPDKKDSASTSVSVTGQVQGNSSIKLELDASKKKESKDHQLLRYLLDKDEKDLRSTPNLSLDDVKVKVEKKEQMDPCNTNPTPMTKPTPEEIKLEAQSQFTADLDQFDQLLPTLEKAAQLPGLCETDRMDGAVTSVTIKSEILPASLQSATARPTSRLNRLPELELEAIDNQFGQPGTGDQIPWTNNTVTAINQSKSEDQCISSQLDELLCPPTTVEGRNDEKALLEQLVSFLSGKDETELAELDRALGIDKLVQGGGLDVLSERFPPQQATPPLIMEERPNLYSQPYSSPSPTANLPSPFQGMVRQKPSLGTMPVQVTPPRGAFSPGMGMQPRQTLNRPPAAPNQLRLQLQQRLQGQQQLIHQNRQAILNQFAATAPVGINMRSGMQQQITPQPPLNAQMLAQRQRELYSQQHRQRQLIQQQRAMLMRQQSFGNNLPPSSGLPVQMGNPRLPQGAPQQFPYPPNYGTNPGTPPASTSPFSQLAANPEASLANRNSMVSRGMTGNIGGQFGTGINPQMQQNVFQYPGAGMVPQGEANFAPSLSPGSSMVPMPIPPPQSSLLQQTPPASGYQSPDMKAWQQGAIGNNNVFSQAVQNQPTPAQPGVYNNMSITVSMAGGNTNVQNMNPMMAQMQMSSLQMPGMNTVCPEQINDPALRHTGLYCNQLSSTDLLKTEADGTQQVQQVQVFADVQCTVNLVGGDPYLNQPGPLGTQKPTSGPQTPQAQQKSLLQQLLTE
NR5A2 inv ag: NR5A2 inverse agonism in reporter assay; 360,000 compounds, 0.13% hits; inhibition, % at 3.6 µM; HEK293T StAR-luciferase reporter, LRH-1 transfected, 24 h;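 active = inhibition above the mean inhibition of all tested compounds plus 3 SD, cut at about 73% in these data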;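 also: 0% = DMSO wells and 100% = reporter-only cells lacking LRH-1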
NR2F2 inh: NR2F2 (human) inhibition, primary screen; AID 686940; HEK293T NGFI-A luciferase reporter, luminescence; P24468; inhibition, % at 8.6 µM; 370,000 compounds, 0.7% hits;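 active = inhibition above a per-plate cutoff, mean inhibition of test wells between control levels plus 3 SD, cut at about 38% in these data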;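 also: cells cotransfected with COUP-TFII expression vector driving the NGFI-A reporter; 0% = median of COUP-TF2 test wells and 100% = reporter-only cells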
Gli-Sufu confirm: confirmation of Gli-SUFU pathway antagonists; shares compounds with Gli-Sufu antag; Sufu-KO-LIGHT cells, Gli luciferase reporter, luminescence; inhibition, % at 5 µM; 2,500 compounds, 40% hits; AID 602428;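 active = mean inhibition at 5 µM reaching about 45%, limit read from the data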;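 also: plate controls were DMSO-treated cells for no effect and wells lacking cells for full effect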
Gli cytotox: cytotoxic in Gli-SUFU antagonist counter-screen | cytotoxicity, % at 5 µM | shares compounds with Gli-Sufu antag | AID 651994 | Sufu-KO-LIGHT cells cytotoxicity, ATP luminescence | 2,500 compounds, 32% hits;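 active = mean cytotoxicity at 5 µM above about 25%, limit read from the data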;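 also: cells exposed to compound overnight for roughly 16 to 18 hours; plate controls were DMSO wells with cells for no effect and medium without cells for full effect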
Wnt3a counter: counter-screen for Gli-SUFU antagonists: Wnt3a reporter inhibition; shares compounds with Gli-Sufu antag; Wnt-LIGHT cells, Wnt3a-driven luciferase reporter, luminescence; 2,500 compounds, 20% hits; inhibition, % at 6.25 µM;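 active = mean inhibition above about 25%, limit read from the data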
Active calls of the source: *; nt = not tested or not shown. Compounds with a hit are over-represented: about 1.3% of the library has one in this group of screens.

SMILES | SRC3 inh | Gli-Sufu antag | SRC2 inh | SRC1 inh | NR5A2 inv ag | NR2F2 inh | Gli-Sufu confirm | Gli cytotox | Wnt3a counter
CCC(C)NC(=O)C1CCN(S(=O)(=O)c2ccc3[nH]c(=O)oc3c2)CC1 (stereo not drawn) | nt | nt | -10 | nt | nt | 10 | nt | nt | nt
CCOC(=O)N1CCN(C(=O)CCCn2c(=S)[nH]c3ccsc3c2=O)CC1 | 11 | -36 | -33 | 2 | -10 | 27 | nt | nt | nt
COc1ccc(S[C@]2(C(=O)N(C)C)CC(=O)N(C(=O)CCc3ccccc3)[C@@H]2c2ccc(OC)cc2)cc1 | nt | nt | 22 | nt | nt | 28 | nt | nt | nt
FC(F)(F)c1ccc(N2CCN(c3cc(-c4ccccc4)nc4ncnn34)CC2)nc1 | 10 | 57* | 15 | 0 | 5 | 13 | 49* | 10 | -64
COc1ccc(-n2c(-c3ccc(Br)cc3)c[n+]3c2SC(C)C3)cc1 (stereo not drawn) | 34 | 76* | 2 | 10 | 22 | 13 | 85* | 42* | -21
COC(=O)C(C)Sc1nc2c(cnn2-c2ccc(Cl)cc2)c(=O)[nH]1 (stereo not drawn) | 6 | 60* | -28 | 9 | -9 | 2 | 16 | 7 | 1
CCCNc1nc2c(c(=O)n(C)c(=O)n2C)n1Cc1cccc(C)c1 | 15 | 65* | 9 | 4 | 11 | 29 | 59* | 20 | 31*
Cc1ccc(OCc2nnc(SCC(=O)c3ccc4ccccc4c3)n2-c2ccc(Cl)cc2)cc1 | nt | nt | 1 | nt | nt | 0 | nt | nt | nt
Nc1[nH]c(C(=O)c2ccccc2)c(-c2ccc(Cl)cc2Cl)c1C(=O)NCCC1=CCCCC1 | nt | nt | nt | nt | nt | -3 | nt | nt | nt
O=C(Nc1nc2cc3c(cc2s1)OCO3)c1ccco1 | -32 | -29 | -1 | -45 | -86 | -23 | nt | nt | nt
COC(=O)c1ccc(C(=O)OC)c(NC(=O)CSc2nnc(-c3ccccc3Cl)o2)c1 | 3 | 98* | 3 | -8 | 22 | 7 | 10 | 17 | -14
Cc1ccc(/C=N/NC(=O)Cn2nccc2C)o1 | 0 | 60* | -1 | -5 | 1 | -6 | 7 | -4 | -4
O=C(C[C@H]1C/C=C\C[C@H](NC(=O)OCC2c3ccccc3-c3ccccc32)C(=O)O[C@H](c2ccccc2)CNC1=O)N[C@H](CO)Cc1ccccc1 | -8 | 63* | nt | -1 | 4 | nt | 54* | 34* | -12
COCCCNC(=O)CSc1nnc(-c2ccncc2)n1-c1ccc(OC)cc1 | nt | nt | -13 | nt | nt | -4 | nt | nt | nt
CCOC(CN=c1nc(N(C)C)ss1)OCC | 18 | 84* | 6 | 14 | 0 | 24 | 62* | 30* | 12
COc1ccccc1-c1c(-c2ccc(O)cc2O)n[nH]c1C(F)(F)F | 17 | 50 | 13 | -2 | 15 | 34 | 63* | 24 | 31*
Cc1ccc(C)c(NC(=O)CN2C(=O)CCSc3ccccc32)c1 | nt | nt | 0 | nt | nt | 17 | nt | nt | nt
Cn1c(=O)oc2cc(S(=O)(=O)Nc3ccccc3)ccc21 | 6 | -3 | 2 | -7 | -16 | -12 | nt | nt | nt
CCCCCCN1CCS(=O)(=O)N(Cc2ccc(F)cc2)C(C(=O)OC)C1 (stereo not drawn) | nt | nt | -22 | nt | nt | 3 | nt | nt | nt
CC(C)(C)c1ccc(C(=O)NCCCN2CCN(CCCNC(=O)c3ccc(C(C)(C)C)cc3)CC2)cc1 | 8 | 72* | 4 | 0 | -28 | 16 | 15 | 24 | 10
COc1ccc(CCNc2ccc(S(N)(=O)=O)cn2)cc1 | 7 | 51 | 4 | -8 | -15 | 3 | 9 | 7 | 3
Cn1c(SCC(=O)N(Cc2ccccc2)C(C)(C)C)nc2ccccc21 | 12 | 58* | nt | -5 | -3 | nt | 15 | 4 | -15
Cc1cc(/C=c2/sc3nc4ccccc4n3c2=O)c(C)n1-c1ccccn1 | 90* | 86* | 79* | 88* | 79* | 101* | 94* | 29* | 104*
C[C@@H]1COc2cccc(N3CCSCC3)c2S(=O)(=O)N1C | nt | nt | -7 | nt | nt | -11 | nt | nt | nt
O=C(OCc1ccccc1)c1ccc(NCc2cc(O)ccc2O)cc1 | 40 | 11 | 83* | -34 | 37 | 56* | nt | nt | nt
SMILES | SRC3 inh | Gli-Sufu antag | SRC2 inh | SRC1 inh | NR5A2 inv ag | NR2F2 inh | Gli-Sufu confirm | Gli cytotox | Wnt3a counter
CCN1C/C(=C\c2cc(OC)c(OC)c(OC)c2)C2=NN(c3ccccc3)C(c3cc(OC)c(OC)c(OC)c3)C2C1 (stereo not drawn) | 3 | 53 | -1 | -9 | 3 | -37 | 30 | 17 | -9
O=C(Nc1ccc(Cl)cc1)Nc1nnc(-c2ccncc2)s1 | 6 | 74* | 1 | -18 | 17 | 20 | 72* | 25* | 70*
COc1ccc(S[C@]2(C(=O)N3CCN(c4ncccn4)CC3)CC(=O)N(S(=O)(=O)c3ccc(F)cc3)[C@@H]2c2ccc(OC)cc2)cc1 | nt | nt | -7 | nt | nt | 9 | nt | nt | nt
Cc1csc(-c2cccnc2)n1 | 24 | 99* | 9 | -11 | 7 | 17 | 14 | -6 | 16
Cc1cc(C)n(-c2ccc(C(=O)Nc3ccc4c(c3)OCO4)cc2)n1 | -39 | 25 | -20 | -64 | -46 | -46 | nt | nt | nt
Cc1sc2ncnc(N3CCN(S(=O)(=O)c4ccc(C(C)(C)C)cc4)CC3)c2c1C | -5 | 55 | -21 | -36 | 0 | 7 | 61* | 25* | 16
CC1(C)CC(=O)N(c2cccc(Cl)c2)C(=O)C1 | 19 | 10 | 8 | 0 | 18 | -1 | nt | nt | nt
COc1ccccc1OCC(=O)Nc1ccc(C(N)=O)cc1 | 11 | 69* | 9 | -4 | -2 | 12 | 27 | 4 | 4
COC(=O)C1=C(C)N(Cc2ccccc2C(F)(F)F)C(=NCC2CC2)NC1c1cccc(F)c1 (stereo not drawn) | nt | nt | -1 | nt | nt | 0 | nt | nt | nt
Cc1ccc(-c2cc(C(=O)N/N=C/c3cccnc3)c3ccccc3n2)cc1C | -65 | -43 | -23 | -66 | -58 | -11 | nt | nt | nt
COc1cccc(CN2CCN(S(=O)(=O)c3ccc(Br)cc3)CC2)c1 | 0 | 7 | 12 | -2 | 6 | -8 | nt | nt | nt
CC(=O)CC[C@@H]1CC[C@]2(CCCN(C(=O)C3CCCCC3)C2)O1 | nt | nt | -2 | nt | nt | 2 | nt | nt | nt
COc1ccc(NS(=O)(=O)c2ccc3c(c2)N(C(C)=O)CC(C)S3)c(OC)c1 (stereo not drawn) | 17 | 54 | 5 | -8 | 2 | 2 | 16 | 7 | 9
Cc1cccc[n+]1CC(=O)/C=C1\N(C)c2ccccc2C1(C)C | 45 | 63* | 8 | 39 | 40 | 33 | 61* | 24 | 31*
C#CCN1C(=O)[C@]2(NCCc3c2[nH]c2ccc(OC)cc32)c2ccccc21 | nt | nt | -41 | nt | nt | -28 | nt | nt | nt
O=C(N/N=C/c1ccc([N+](=O)[O-])o1)C1CCCC1 | 4 | 21 | -22 | -85 | 3 | 0 | nt | nt | nt

Assay outcomes (PubChem BioAssay)
